These results are taken from PubChem BioAssay AID488899 (Broad Institute, 2010).

Structures are written as SMILES. In all, about 330,000 compounds went through this assay and about 2,800 (0.85%) were called active. The list comes from a sample in which actives are over-represented; it also holds similar structures and randomly drawn compounds. Values without a mark were called inactive.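 How the source made its calls: active means mean inhibition across replicates of 60% or more, whatever share of single replicates reaches that level; inconclusive means some that reach 60%, reason not given; inactive means mean inhibition across replicates below 60%.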

This test can be described thus: inhibitors of MITF-dependent TRPM1 promoter reporter, primary screen, cell-based, SK-MEL-5, single point, luciferase (AID 488899). The note with it: SK-MEL-5 TRPM1 promoter luciferase, 24 h; at 12.5 µM; active compounds read high.
`COc1ccc(OCCNS(=O)(=O)Cc2ccccc2)cc1`: the inhibition is 0.0862%.

On to `OC(COc1ccc(Br)cc1)CN1CCCC1` (stereo not given), for which the inhibition is -0.089%.

As for `O=C(O)CCCn1c(=O)c2cccn2c2ccc(F)cc21`, the inhibition was 7.45%.

Take `Cc1cccc(C=CC(=O)c2ccc(Cl)cc2)c1`: the inhibition is -37.5%.

On to `CCOc1ccc(NC(=O)CSc2ncnc3c2sc2ccccc23)cc1`, for which the inhibition was 4.52%.

Consider `O=C(NN=Cc1ccccc1)c1ccccc1`, for which the inhibition was -52.5%.

Consider `Cc1c(NC(=O)CSc2cccc3cccnc23)c(=O)n(-c2ccccc2)n1C`, for which the inhibition was 35.6%.

In the case of `CCN1/C(=C\c2ccc3ccccc3[n+]2CC)Sc2cc(C)ccc21`, the inhibition is 104% (active).

Regarding `CSc1ccccc1NC(=O)C(C)N1C(=O)c2ccccc2S1(=O)=O` (stereo not given), the inhibition was 0.029%.

Consider `COc1ccc2sc(-c3ccc(N(C)C)cc3)c(-c3ccc4cc[nH]c4c3)c2c1`, for which the inhibition was -103%.

As to `S=C(NCCCc1ccccc1)Nc1ccc(Br)cc1`, the inhibition was -6.26%.

In the case of `CCN(CC)c1ccc(/C=N/NC(=O)c2cnccn2)c(O)c1`, the inhibition is 25.3%.

As for `C=CCn1c(=S)[nH]c2scc(-c3ccco3)c2c1=O`, the inhibition was 1.55%.

As to `COCC(=O)Nc1c(C(=O)N2CCCC2)oc2ccccc12`, the inhibition is -5.06%.

In the case of `Oc1c(CN2CCCC2)cc(COCc2ccccc2)c2cccnc12`, the inhibition was 73.5% (active).

For the molecule `Cc1cc(-c2n[nH]c(=S)n2/N=C/C(Br)=C/c2ccccc2)n[nH]1`, the inhibition was 71.3% (active).

In the case of `CC(=O)c1ccc(S(=O)(=O)N2CCC3(CC2)OCCO3)cc1`, the inhibition is 8.67%.

Turning to `COc1ccc2[nH]c3c(C)c4cc[n+](C)cc4c(C)c3c2c1`, the inhibition is 50.4%.

In the case of `CN(CCc1ccccn1)C(=O)CCC1CCCN(Cc2ccccc2OC(F)F)C1` (stereo not given), the inhibition was -12.8%.

On to `CCOc1ccc(CNC(=O)C2CCCN(c3nnc(C)c4c(C)n(-c5ccccc5)nc34)C2)cc1` (stereo not given), for which the inhibition was 48.5%.

On to `CN(C)CCNC(=O)c1ccc(Cl)c2cc3ccccc3nc12`, for which the inhibition is 74.8% (active).

Regarding `O=C(CN1C(=O)c2ccccc2S1(=O)=O)N1CCc2ccccc21`, the inhibition was 74.1% (active).

With `COc1cc2c(cc1OC)C(Nc1ccc(S(N)(=O)=O)cc1)=NC(C)(C)C2`, the inhibition was 12.1%.

`COc1ccc2c(c1)c(=Cc1ccc(N(C)C)cc1)c1cc(-c3ccccc3)[n+](C)n12`: the inhibition was 95.7% (active).

Take `C=CCc1cccc2cc(C(=O)NC3CCCC3)c(=O)oc12`: the inhibition was -16%.

Regarding `Cc1cccc(-n2ncc(Cl)c(Cl)c2=O)c1`, the inhibition was 72.1% (active).

As for `C/C(CC(=O)NCc1ccc(Cl)cc1)=N\NC(=O)COc1ccc(C)cc1Br`, the inhibition was 40.1%.

Turning to `Cc1cc(C(=O)N/N=C/c2ccccn2)c2ccccc2n1`, the inhibition was -2.21%.

Turning to `C=CCn1c(CNS(=O)(=O)c2ccc(Br)cc2)nnc1SC`, the inhibition is -0.805%.

Consider `CCN1CCC(O)(/C=C/c2ccc(C)cc2)C(C(=O)/C=C/c2ccc(C)cc2)C1` (stereo not given), for which the inhibition was 77.1% (active).

Consider `Cn1cc(S(=O)(=O)N2CCN(c3ccc(F)cc3)CC2)c(=O)n(C)c1=O`, for which the inhibition was 1.94%.

As to `NN=C(NN=Cc1ccccc1)c1ccccc1`, the inhibition is -40.6%.

Turning to `CC(=O)Nc1ccc(NC(=O)C(C)n2c3ccccc3c3nc(=O)cc(C)n32)cc1` (stereo not given), the inhibition was 11.5%.

For `COc1cc(C)cc(CN2CCC(Cc3ccccc3)CC2)c1O`, the inhibition was 2.68%.

Take `COc1ccc(NC(=O)C(=O)NCC(=O)Nc2cccc(C(F)(F)F)c2)cc1`: the inhibition was 3.29%.

With `O=C1CC(c2ccccc2)C(c2ccccc2)=NN1` (stereo not given), the inhibition is 5.8%.

On to `O=C(Cn1ccc2cc(S(=O)(=O)N3CCCC3)ccc21)NCc1ccccc1`, for which the inhibition was -7.14%.

With `CCN(C(=O)COC(=O)c1c(NC(C)=O)sc(C)c1C)C1CCS(=O)(=O)C1` (stereo not given), the inhibition was 11%.

For the molecule `O=C(CNCc1ccc(Cl)cc1)Nc1cccc(C(=O)O)c1`, the inhibition is 2.1%.

Turning to `COc1ccc(CC(=O)NC2CCSc3ccccc32)cc1OC` (stereo not given), the inhibition was 3.11%.

For `COc1ccc(-n2c(C)nn(CC3CC3)c2=O)cc1`, the inhibition was -0.556%.

On to `O=[N+]([O-])c1ccc(C=NN=Cc2ccc([N+](=O)[O-])cc2)cc1`, for which the inhibition was -1.22%.

Take `CC(C)Nc1nnc(SC(C)C(=O)N(C)C2CCCCC2)s1` (stereo not given): the inhibition was 3.93%.

For `Cc1cc(C)cc(OCC(=O)NNC(=O)c2cc3ccccc3oc2=O)c1`, the inhibition is -14.8%.

For `O=C(Nc1ccccc1)C1CCN(C(=O)c2ccc(Br)cc2)CC1`, the inhibition was -9.91%.

`CCOC(=O)N1CCN(c2c(NCCCN3CCCC(C)C3)c(=O)c2=O)CC1` (stereo not given): the inhibition was -5.22%.

Regarding `Nc1c(Cl)cc(S(N)(=O)=O)cc1S(N)(=O)=O`, the inhibition was -2.87%.

Take `CC1CCN(Cc2nc3c(c(=O)n(C)c(=O)n3C)n2CCc2ccccc2)CC1`: the inhibition is -2.78%.

For the molecule `COC(=O)c1ccc(CN2CCC(CO)(Cc3ccc(OC)cc3)CC2)cc1`, the inhibition is -13%.

Regarding `COc1ccc(C2NC(=O)C(=O)/C2=C(\O)c2ccc(Cl)cc2)cc1OC` (stereo not given), the inhibition was -6.72%.

As to `CC(NC(=O)c1ccccc1)C(=O)Nc1ccccc1` (stereo not given), the inhibition was -6.34%.

With `COc1cc(OC)cc(C(=O)N[C@H](C(=O)Nc2nc3ccccc3[nH]2)C(C)C)c1`, the inhibition was 71% (active).

For the molecule `O=C(Nc1ccc2ccccc2c1[N+](=O)[O-])c1ccccc1`, the inhibition was -36.6%.

In the case of `Cn1c(NC(=O)c2ccccc2)nc2ccccc21`, the inhibition is -26.1%.

Turning to `Cc1nc(N)nc(Cl)c1CCC1OCCO1`, the inhibition was -7.11%.
